An excerpt weighted towards active compounds, which were near 28% of everything screened.
CYP2C19 inh: human CYP2C19 inhibition; inhibition, % at 5 µM; P33261; CYP2C19 Supersomes, luciferin-H EGE luminescence, 30 min; 96,000 tested, 21% active; AID 778;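 active = CYP2C19 inhibition above a set limit at 5 µM in the primary screen, cut at about 50% in these data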;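 note: plate controls were negative control wells for no effect and 2.5 mM tranylcypromine positive control for full effect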
Target sequence (P33261 whole entry, looked up): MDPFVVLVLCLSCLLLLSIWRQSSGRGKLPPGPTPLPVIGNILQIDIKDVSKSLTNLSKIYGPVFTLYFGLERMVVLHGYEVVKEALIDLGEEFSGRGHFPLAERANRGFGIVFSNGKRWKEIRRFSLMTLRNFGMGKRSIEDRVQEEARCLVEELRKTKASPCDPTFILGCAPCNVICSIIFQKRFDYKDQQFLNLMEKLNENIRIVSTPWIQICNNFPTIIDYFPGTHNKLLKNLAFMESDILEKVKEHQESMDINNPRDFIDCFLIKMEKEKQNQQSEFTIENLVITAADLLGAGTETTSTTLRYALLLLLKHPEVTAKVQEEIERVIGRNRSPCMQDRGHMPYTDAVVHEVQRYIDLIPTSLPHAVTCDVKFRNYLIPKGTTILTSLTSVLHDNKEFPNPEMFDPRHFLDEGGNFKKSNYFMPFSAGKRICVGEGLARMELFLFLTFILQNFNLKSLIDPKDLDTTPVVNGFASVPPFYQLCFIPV
CYP2C9 activ: increases human cytochrome P450 2C9 activity. P11712. recombinant CYP2C9, luciferin-H conversion, luminescence; stronger effect = higher value; factor 1 = untreated enzyme, 0 = blocked. activation factor at 5 µM. 96,000 tested, 1.4% active. AID 1024;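 active = activation factor of 2 or more for CYP2C9 at a 5 µM dose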;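 note: 0 = sulfaphenazole-blocked wells and 1 = vehicle-only wells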
PTK2B oligo ant: antagonists of human Pyk2 oligomerization | Q14289 | 99,000 tested, 0.83% active | Q293 cells, Pyk2 FERM NanoBiT luminescence; stronger effect = lower value | AID 1347419 | z-score (the deposit names both 25 µM and 10 µM);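 active = Z-score of -3 or lower, scaled per plate to the spread of control and sample wells; inactive = z-score above -3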;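 note: negative z-score means lost luminescence so less FERM oligomerization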
CYP2C19 activ: increases human CYP2C19 enzyme activity; recombinant CYP2C19, luciferin-H EGE luminescence; stronger effect = higher value; 0 = fully inhibited enzyme, 1 = untreated enzyme; 96,000 tested, under 10 active; activation factor at 5 µM;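 active = activation factor of at least 2 at 5 µM in the primary screen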;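 note: 0 = wells with 2.5 mM tranylcypromine and 1 = vehicle-only wells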
CYP2C9 inh: human CYP2C9 inhibition | CYP2C9 Supersomes, luciferin-H conversion, luminescence | inhibition, % at 5 µM | 96,000 tested, 20% active;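 active = blocking of liver enzyme CYP2C9 beyond about 50% at 5 µM, limit read from the data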
An asterisk follows results filed as active; / = no result given.

SMILES	CYP2C19 inh	CYP2C9 activ	PTK2B oligo ant	CYP2C19 activ	CYP2C9 inh
COC(=O)c1ccc(NC(=S)NCCc2cccc(C)c2)cc1	76.6*	0.2	-0.93	0.2	79.4*
O=C(COc1ccccc1)NCCn1ccc2ccccc21	/	/	0.12	/	/
CCOCCc1nnc(NC(=O)COC)s1	9.3	0.7	-0.24	0.9	29.1
Cc1cc(C)nc(NC(=O)C(c2ccccc2)c2ccccc2)n1	20.7	0.3	0.12	0.8	70.7*
CCn1cnc2sc(C(=O)N(Cc3ccc(N(C)C)cc3)Cc3ccco3)c(C)c2c1=O	88.0*	0	0.02	0.1	97.9*
COc1cc(/C=N\NC(=O)c2ccc(Cn3nc([N+](=O)[O-])c(Cl)c3C)o2)ccc1O	65.0*	0.8	-0.77	0.3	24.2
CC(C)[C@H](NC(=O)NCc1cccs1)C(=O)O	-0.7	1.1	-0.3	1	-7.4
COC(=O)c1c(NC(=O)CC2Nc3ccccc3NC2=O)sc(C)c1C (stereo not drawn)	22.2	0.7	-0.99	0.8	33.8
O=C(NCc1ccco1)C12CN(Cc3ccccc3)CC1C(c1ccc([N+](=O)[O-])cc1)=NO2 (stereo not drawn)	18.4	0.8	/	0.8	17.7
COc1ccc(-c2nn3c(COc4ccccc4)nnc3s2)cc1OC	28.4	0.4	0.44	0.7	57.5*
Cc1onc(-c2ccccc2)c1C(=O)Nc1sc2c(c1C#N)CCC2	3.7	0.3	0.18	1	68.5*
CCOC(=O)c1cnc2c(OC)cccc2c1N1CCN(c2ccccc2OC)CC1	7.3	0.5	-0.6	0.9	46.2
CC(C)C(=O)Nc1cccc(C(=O)OCC(=O)c2ccc(Cl)cc2Cl)c1	7.8	2.6*	-3.54*	0.9	-163.3
CN1C(=O)c2ccccc2C(C(=O)O)C1c1cn(C)c2ccccc12 (stereo not drawn)	15.4	0.8	0.63	0.8	16.9
CN(C)c1ccc(C(=O)c2ccccc2)cc1	87.8*	1.1	0.36	0.1	-9.3
COc1cnc(SCc2ccc(Cl)cc2Cl)nc1Cl	9.4	1	0.41	0.9	4.5
O=C(Nc1cc(C(F)(F)F)ccc1N1CCCCC1)c1ccc(Br)o1	17.3	0.8	0.25	0.8	15.4
CC(CCCC(C)(C)O)NCCO (stereo not drawn)	2.4	1	0.95	1	4.4
CCOC(=O)Cc1csc(NC(=O)CSc2nnc(-c3ccc(F)cc3)o2)n1	16.5	0.4	2.6	0.8	56.3*
Cc1sc(NC(=O)CSc2nnc(-c3ccccc3)o2)c(C#N)c1C	41.6	0.6	-0.33	0.6	37.5
O=C(Nc1ccccc1)c1sc2cc(C(F)(F)F)cnc2c1-c1cccs1	52.1*	0.3	0.13	0.5	73.9*
COc1cc(Br)c(C(C)NC(=O)c2cccc(Br)c2)cc1OC (stereo not drawn)	62.0*	0.3	-3.22*	0.4	66.0*
O=C(NCCN1CCOCC1)c1noc2c1CCc1ccccc1-2	-11.7	1.6	0.39	1.1	-56.3
C=C(C)CSc1nnc(CCNC(=O)OC(C)(C)C)o1	87.4*	0.7	-0.4	0.1	34.2
c1cc2c(cc1Cn1cnnn1)OCO2	14.6	0.4	-0.5	0.9	56.0*
SMILES	CYP2C19 inh	CYP2C9 activ	PTK2B oligo ant	CYP2C19 activ	CYP2C9 inh
COc1ccccc1OCc1ccc(C(=O)OCC2CCCO2)o1 (stereo not drawn)	76.0*	1.2	0.37	0.2	-15.5
COc1ccc(N(C)C2=NS(=O)(=O)c3ccccc32)cc1	72.1*	0.6	0.87	0.3	40.7
O=C(c1cccs1)N(C(=O)c1cccs1)c1ccc(Br)cn1	100.3*	0	-1.82	0	99.1*
Cn1c(NC(=O)c2ccccc2)c(-c2cccs2)c(=O)c2ccccc21	-15.0	0.2	0.67	1.1	83.8*
COc1ccc(/C=N/NC(=O)c2cc(-c3ccccc3OC)nc3ccccc23)cc1COC(C)=O	44.3	0.3	-1.65	0.6	71.6*
Cc1noc(/C=C/N(C)C)c1S(=O)(=O)N1CCCC(C(=O)Nc2ccc3c(c2)OCO3)C1 (stereo not drawn)	48.5	0.3	/	0.5	67.0*
CCNc1nc(NCC)n2c(SCc3nc4ccccc4c(=O)[nH]3)nnc2n1	23.6	0.9	-0.35	0.8	5.2
COc1ccc(C2NC(=O)NC(O)(C(F)(F)F)C2C(=O)c2ccc(C)cc2)cc1 (stereo not drawn)	46.8	0.8	0.83	0.5	21.9
CC(C)CCn1c(SCC(=O)N2CC(=O)Nc3ccccc32)nc2scc(-c3cccs3)c2c1=O	-5.9	1	-0.65	1.1	0.2
O=C(Cn1cccc1C(=O)c1ccccc1)NCc1ccc2c(c1)OCO2	54.7*	0.7	0.79	0.5	33.9
COCCOC(=O)C1=C(C)NC(=O)NC1c1cn(-c2ccccc2)nc1-c1cccs1 (stereo not drawn)	75.5*	0.3	-0.83	0.2	70.3*
Cc1ccc(CSc2nnc(-c3ccco3)n2N)cc1	7.7	1.2	1.09	0.9	-18.7
CCN(CC)c1cc(Oc2ccccc2)ncn1	80.0*	0.7	0.68	0.2	31.2
CC12CC(NC(=O)N1c1cccc(C(=O)N3CCN(c4ccccc4F)CC3)c1)c1ccccc1O2 (stereo not drawn)	43.9	0.2	-0.3	0.6	79.2*
CCn1c(=O)n(CC)c2cc(S(=O)(=O)NCCOc3ccccc3)c(C)cc21	51.3*	0.3	-0.41	0.5	72.0*
CCOc1ccc(N2C(=O)CSC23CCCCC3)cc1	83.8*	0.7	-0.68	0.2	31.7
O=C(Nc1c(C(=O)Nc2cccc3ccccc23)cnn1-c1ccccc1)c1ccco1	/	/	-1.68	/	/
CC(=O)C(=Nc1ccccc1Cl)NNc1ccc(Cl)cc1	/	/	-0.45	/	/
COn1c(C)c(C(C)=O)c2c3nonc3ccc21	61.2*	0.5	0.29	0.4	50.5*
Cc1onc(-c2c(Cl)cccc2Cl)c1C(=O)N1C=CC(C(F)(F)F)=NCC1	59.0*	0.7	1.11	0.4	33.4
CCN(C(=O)CCc1nc(-c2ccc(OC)cc2)no1)c1cc(OC)ccc1OC	59.2*	0.3	-2.15	0.4	74.9*
CN(C)c1ccc(C(=O)C(O)c2ccccc2)cc1 (stereo not drawn)	/	/	1.36	/	/
O=C(Oc1ccc(-c2cn3c(n2)SCC3)cc1)c1ccccc1	-10.1	1.1	0.97	1.1	-10.0
O=C1CC(N2CCN(C3CCc4ccccc4C3)CC2)C(=O)N1c1ccccc1 (stereo not drawn)	/	/	1.48	/	/
CC(=O)Nc1ccc(OCC(O)Cn2c3ccccc3c3ccccc32)cc1 (stereo not drawn)	/	/	-2.24	/	/
COc1ccc(C(=O)n2ccc(C)n2)cc1Br	57.0*	0.8	/	0.4	23.6
Cc1nnc(NC(=O)CCCN2C(=O)c3ccccc3C2=O)s1	8.9	0.9	1.78	0.9	9.8
COc1ccc(OC)c(C2Nc3nc4ccccc4n3C(C)=C2C(=O)Nc2ccc(C)cc2C)c1 (stereo not drawn)	9.6	0.9	-0.38	0.9	10.5
CO/N=C/NC(=O)C1=NOC(CNc2ncc(C(F)(F)F)cc2Cl)C1 (stereo not drawn)	74.8*	0.9	-0.45	0.3	5.8
CC(=O)Nc1c(-c2ccc(F)cc2)nc2ccccn12	-14.4	1	/	1.1	-1.8

High-throughput results: PubChem, Sanford-Burnham Center for Chemical Genomics
